In the library only some 2.8% were active in any assay of this set; here they are far more common.
PP1 counter = counter-screen for PP5 inhibitors: inhibitors of human PP1-alpha; P62136; purified PP1alpha, OMFP fluorescence; inhibition, % at 6.7 µM; actives 0.9% (n = 320,000);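 active means inhibition above the mean inhibition of all tested compounds plus 3 SD, computed separately for each screening campaign, cut at about 15% in these data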
PP5 inh = inhibitors of human protein phosphatase 5 (PP5); actives 0.18% (n = 320,000); purified PP5c, OMFP substrate fluorescence; P53041; inhibition, % at 6.7 µM;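 active means inhibition above the campaign's mean inhibition across all tested compounds plus 3 SD, cut at about 9.5% in these data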;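 further: 0% = DMSO only and 100% = 100 µM cantharidin control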
Target sequence (P53041 whole entry, looked up): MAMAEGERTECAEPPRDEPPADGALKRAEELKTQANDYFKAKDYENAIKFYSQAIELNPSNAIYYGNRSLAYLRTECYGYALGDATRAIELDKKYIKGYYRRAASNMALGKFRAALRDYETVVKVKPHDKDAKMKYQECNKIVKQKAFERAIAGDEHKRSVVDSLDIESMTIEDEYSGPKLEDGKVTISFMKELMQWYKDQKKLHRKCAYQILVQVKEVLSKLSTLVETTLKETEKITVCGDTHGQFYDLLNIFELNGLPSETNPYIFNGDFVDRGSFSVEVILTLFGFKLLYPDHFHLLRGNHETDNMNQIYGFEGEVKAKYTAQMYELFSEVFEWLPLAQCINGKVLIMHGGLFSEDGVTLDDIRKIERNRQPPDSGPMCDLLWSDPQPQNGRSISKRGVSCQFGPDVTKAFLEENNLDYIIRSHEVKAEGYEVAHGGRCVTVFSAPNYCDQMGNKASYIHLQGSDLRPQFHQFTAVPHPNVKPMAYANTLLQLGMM
IDE inh = inhibitors of human insulin-degrading enzyme in cells; P14735; inhibition, % at 5.59 µM; HEK cells, FAbetaB cleavage, fluorescence polarization; actives 0.41% (n = 320,000); AID 434962;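 active means percent inhibition above the average of all tested compounds plus 3 SD, set per screening campaign, cut at about 16% in these data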;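 further: IDE supplied by intact live HEK cells; FP after avidin binding of uncleaved biotin substrate so inhibition keeps polarization high; 0% = DMSO wells and 100% = 60 µM reference IDE inhibitor Ii1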
Exocytosis inh = lytic granule exocytosis inhibition; actives 0.66% (n = 360,000); TALL-104 LAMP-1 surface exposure, flow cytometry; cells stimulated with thapsigargin and PMA; inhibition, % at 10 µM;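 active means inhibition above about 55%, limit read from the data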
IDE cell activ = IDE (human) activation, cell-based. actives 0.073% (n = 340,000). activation, % at 5.96 µM. AID 493087. HEK cells, FAbeta-B cleavage, fluorescence polarization; 0% vehicle, 100% cell-free pure enzyme wells;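 active means activation above the mean of all tested compounds plus 3 SD, set per screening campaign, cut at about 17% in these data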
SKKanGAS inh = inhibitors of SKKanGAS S. pyogenes growth in kanamycin (SK-promoter or general growth effect) | BacTiter-Glo, 6 h | inhibition, % at 7.5 µM | actives 1.3% (n = 300,000);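 active means mean replicate score, as percent of positive control median, at least 50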;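 further: strain carries kanamycin resistance gene driven by streptokinase promoter and grows in 40 µg/ml kanamycin; loss of luminescence reflects streptokinase promoter inhibition or plain growth inhibition; 0% = median of DMSO wells and 100% = positive control at its reference dose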
PP1 confirm = confirmation of human PP1 phosphatase inhibitors | shares compounds with PP1 counter | purified PP1alpha, OMFP substrate fluorescence | actives 52% (n = 1,900) | inhibition, % at 6.7 µM;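 active means mean PP1 inhibition above a set limit taken from the earlier primary screen, cut at about 15% in these data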
PP5 inh counter = inhibits human PP5 phosphatase in PP1 counter-screen; inhibition, % at 6.7 µM; AID 2360; purified PP5c, OMFP fluorescence; actives 4% (n = 1,900); shares compounds with PP1 counter;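 active means mean PP5 inhibition over triplicate wells above about 9.5% taken from the earlier PP1 screen, limit read from the data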
* hit, by the source's call; / = not tested or not shown.

SMILES	PP1 counter	PP5 inh	IDE inh	Exocytosis inh	IDE cell activ	SKKanGAS inh	PP1 confirm	PP5 inh counter
CCCCC(=O)NC(c1ccc(N(C)C)cc1)c1ccc2cccnc2c1O (stereo not given)	28.8*	1.2	-0.6	14.2	0.5	4.7	21.0*	-3.5
O=c1c2ccccc2oc2ccccc12	/	/	/	-6.2	/	/	/	/
COc1cccc2cc(C(=O)C3=C(O)C(=O)N(CCN4CCOCC4)C3c3ccc(Cl)cc3)oc12 (stereo not given)	7.5	2.1	4.4	0.2	-2.3	14.0	/	/
Cc1ccc(Cn2nc(C)c(NC(=O)c3cc(-c4ccc5c(c4)OCO5)on3)c2C)cc1	24.2*	1.7	2.6	/	/	13.5	37.4*	-3.7
CC(=O)C1=C(O)C(=O)N(CCc2c[nH]c3ccccc23)C1c1ccc(C)cc1 (stereo not given)	25.7*	3.7	2.4	-1.4	-2.2	9.7	23.1*	-3.5
CNS(=O)(=O)c1cccc(C(=O)OCC(=O)c2c(N)n(Cc3ccccc3)c(=O)n(C)c2=O)c1	/	/	/	7.2	-4.4	/	/	/
COc1cc(Cn2c(N)c(C#N)c3nc4ccccc4nc32)cc(OC)c1	18.1*	6.1	0.7	2.7	4.7	-8.0	8.2	5.5
Cn1cccc1/C=C1\SC(=S)N(NC(=O)c2ccccc2O)C1=O	0.7	-2.1	-1.4	3.3	-10.5	40.8	/	/
CCOc1ccccc1C(=O)NCC(=O)NCC(c1ccc(OC)cc1)N1CCOCC1 (stereo not given)	22.8*	-0.7	-1.1	-4.2	3.3	-15.6	-2.3	-2.9
CCN(CC)C(=O)CSc1ncnc2c(-c3cccs3)nsc12	25.4*	2.6	3.0	0.1	-1.5	/	5.7	-2.9
Cc1cc(Cl)ccc1NC(=S)NCCC(c1ccccc1)c1ccccc1	18.1*	-1.0	-1.6	1.6	-0.3	66.0*	-1.7	0.7
O=C(CCNC(=O)c1ccco1)Nc1ccc(OC(F)(F)F)cc1	-1.3	-0.7	0.5	10.8	3.3	-1.7	/	/
O=S(=O)(c1ccc(NC(=S)N/N=C/c2ccc(O)c(O)c2)cc1)N1CCOCC1	-1.5	1.3	-3.5	-1.1	6.9	3.4	/	/
N#C/C(=C(/O)c1ccc(Cl)c([N+](=O)[O-])c1)c1nc2ccccc2[nH]1	19.9*	3.7	5.4	0.1	4.5	0.2	13.8	-1.5
CNC(=O)CNC(=O)Nc1ccc(Cl)c(Cl)c1	3.5	-0.5	-3.0	0.1	6.1	2.3	/	/
N=C1/C(=C\c2ccc(-c3cccc(C(=O)O)c3)o2)C(=O)N=C2SC=C(c3ccccc3)N12	44.9*	0.9	6.5	-1.4	-1.9	79.0*	31.9*	-2.2
Cc1ccc(C(=O)Nc2ncn[nH]2)cc1	-0.8	-1.0	-3.9	5.4	-0.1	-0.5	/	/
CC(=O)c1cccc(NC(=O)N[C@@H](CC(C)C)C(=O)O)c1	-1.9	2.4	-1.6	-1.2	5.9	2.5	/	/
CN(Cc1ccccc1)S(=O)(=O)c1ccc(C(=O)Nc2nnc(C3CC3)o2)cc1	36.4*	2.2	-1.2	1.9	-1.3	79.1*	31.1*	-0.2
Cc1ccccc1Nc1nc(NCc2ccco2)c2ccccc2n1	24.6*	3.7	9.5	82.0*	2.2	-3.2	-2.3	-0.1
CC(=O)c1ccc(NC(=O)N[C@@H](CC(C)C)C(=O)O)cc1	18.1*	-3.1	-4.0	-3.1	-6.1	-5.3	-4.1	-0.9
O=C(NC1CCCCC1)c1nc(-c2c(F)cccc2F)oc1-c1ccccc1	/	/	/	-2.4	/	/	/	/
COc1cnc(-c2ccccc2)nc1Oc1cccc(C)c1	0.5	5.5	1.4	2.2	6.7	4.0	/	/
Nc1ccc(C2=Nc3cccc4cccc(c34)N2)cc1	/	/	/	-5.2	0.1	-6.7	/	/
CCC(NS(=O)(=O)c1ccc(C)cc1)C(=O)N1CCOCCOCCOCCOCC1 (stereo not given)	2.3	1.1	3.0	-1.8	-0.1	-0.4	/	/

Compound activity as filed in PubChem BioAssay.
